Screening results as filed in PubChem.
aSyn UTR inh: MLPCN primary screen, SNCA 5' untranslated region; alpha-synuclein 5'UTR reporter, inhibitor activity; inhibition, % (tested at 7.5 µM); actives 0.82% (n = 300,000); AID 1813, 2009; in the data active = inhibition above about 60%;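 also: H4 neuroglioblastoma cells stably carrying SNCA 5'UTR luciferase fusion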
LMP1 NFkB inh: EBV LMP1-driven NF-kappaB luciferase reporter inhibitors, primary screen, cell-based, luminescence, single point; LMP1-induced NF-kappaB luciferase reporter cells; AID 504558, 2011; inhibition, % at 12.5 µM; actives 0.69% (n = 350,000); in the data active = inhibition above about 41%
PAX8 reporter: inhibitors of PAX8-driven TPO luciferase reporter, primary screen, RMG-I cells, single concentration; AID 652154, 2013; SteadyGlo, 24 h; actives 1.2% (n = 360,000); inhibition, % at 12.6 µM;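 active = mean replicate inhibition at least 60% with every replicate also reaching 60%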;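 also: luciferase light reporting Pax8 driven TPO promoter activity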
TRPM1 prom inh: inhibitors of MITF-dependent TRPM1 promoter reporter, primary screen, cell-based, SK-MEL-5, single point, luciferase; SK-MEL-5 TRPM1 promoter luciferase, 24 h; inhibition, % at 12.5 µM; actives 0.83% (n = 330,000);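 active = mean inhibition across replicates of 60% or more, whatever share of single replicates reaches that level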
Shn3 inh set2: reduction of Shn3 3'UTR firefly luciferase signal, primary screen, Schnurri-3 inhibitor project, cell-based, Clone20 osteoblasts, set 2. Clone20 osteoblast Shn3 3'UTR firefly luciferase, 24 h. inhibition, % at 12.5 µM. actives 0.52% (n = 360,000). AID 588674, 2011;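 active = mean inhibition of at least 75% with every replicate also reaching 75%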
Numbers stand for hits; . = inactive; ? = inconclusive; / = not tested or not shown. A selection: hits, their analogues and other compounds. The true share with any hit is near 2.1%.

SMILES | aSyn UTR inh | LMP1 NFkB inh | PAX8 reporter | TRPM1 prom inh | Shn3 inh set2
COCCCNc1nc(N)c([N+](=O)[O-])c(NC2CCCCC2)n1 | 90 | . | . | . | .
O=C(NNc1ccccc1)C(=O)NNS(=O)(=O)c1ccc(CCCl)cc1 | . | . | . | . | 86
Cc1ccccc1-n1c(SCC(=O)c2c(N)n(C)c(=O)n(C)c2=O)nnc1-c1cccnc1 | . | . | . | . | .
O=C(C[C@@H]1CC[C@H]2[C@@H](COC[C@@H](O)CN2Cc2ccc(Oc3ccccc3)cc2)O1)N1CCc2ccccc2C1 | / | / | 80 | / | /
C[C@H](CO)N1C[C@H](C)[C@H](CN(C)Cc2ccc(C(F)(F)F)cc2)OCCCC[C@H](C)Oc2ccc(NS(=O)(=O)c3ccc(F)cc3)cc2C1=O | / | / | 106.1 | / | /
CCCN(CCC)c1ccc(/C=C/c2ccc3cc(OCC)ccc3n2)cc1 | . | . | . | . | .
Nc1ncnc2c1ncn2[C@@H]1O[C@H](C(=O)NS(=O)(=O)c2ccccc2[N+](=O)[O-])[C@@H](O)[C@H]1O | / | / | . | / | .
CC(=O)Nc1ccc(NC(=O)CSCc2ccccc2Cl)cc1 | . | . | . | . | .
Cc1ccc(-c2csc3nc4c5ccccc5c(NCCCN(C)C)nn4c(=O)c23)cc1 | 116 | . | . | 85 | .
CC(c1ccccc1)c1nnc(NC(=O)Nc2ccccc2F)s1 (stereo not drawn) | . | 46 | . | . | .
COc1ccc(CC(=O)OCC(=O)N(C)C2CCS(=O)(=O)C2)cc1OC (stereo not drawn) | . | . | . | . | .
CC(=O)c1cccc(NC(=O)COC(=O)c2ccccn2)c1 | . | . | . | . | .
C[C@H]1CCCCO[C@H](CN(C)S(=O)(=O)c2ccc(Cl)cc2)[C@@H](C)CN([C@@H](C)CO)C(=O)c2cc(NC(=O)NC3CCCCC3)ccc2O1 | / | / | . | / | /
O=C(N/N=C/c1cccs1)c1cc(C2CC2)nc2ccccc12 | . | . | . | . | .
CC(=O)Oc1ccc(C(=O)Nc2cccnc2)cc1 | . | 85 | . | . | .
C[C@@H]1CCCCO[C@@H](CN(C)C(=O)Nc2ccc(C(F)(F)F)cc2)[C@H](C)CN([C@@H](C)CO)C(=O)c2cc(NS(=O)(=O)c3ccc(F)cc3)ccc2O1 | / | / | . | / | /
S=C(NCCCN1CCOCC1)N1CCN(c2nc(-c3ccc(Cl)cc3)cs2)CC1 | . | 44 | . | . | .
CCN(CC)S(=O)(=O)c1ccc(NC(=O)CSc2nc3nc(C)cc(C)c3c(=O)[nH]2)cc1 | / | . | . | / | .
O=C(CN1C(=O)c2ccccc2C1=O)NCc1ccc(F)cc1 | . | . | . | . | .
CNS(=O)(=O)c1cccc(C(=O)OCC(=O)NC(C)CCc2ccccc2)c1 (stereo not drawn) | . | 42 | . | . | .
CCC(=O)NC(c1cccs1)c1cc(Cl)c2cccnc2c1O (stereo not drawn) | 86 | . | . | . | .
COc1cc(/C=C/[N+](=O)[O-])ccc1OCc1cccc(C(=O)O)c1 | 97 | / | / | / | /
C[C@@H]1CCCCO[C@H](CN(C)Cc2ccc(C(F)(F)F)cc2)[C@H](C)CN([C@H](C)CO)C(=O)c2cc(NS(=O)(=O)c3ccc(F)cc3)ccc2O1 | / | / | 78.7 | / | /
Cc1cccc(C(=O)N[C@H](C(=O)Nc2nc(C)cs2)C(C)C)c1 | . | . | . | . | .
C[C@@H]1CCCCO[C@H](CN(C)Cc2ccc(C(F)(F)F)cc2)[C@@H](C)CN([C@@H](C)CO)C(=O)c2cc(NC(=O)Nc3ccc(F)cc3)ccc2O1 | / | / | 92 | / | /
SMILES | aSyn UTR inh | LMP1 NFkB inh | PAX8 reporter | TRPM1 prom inh | Shn3 inh set2
COc1ccc(C(=S)N2CCCCC2)cc1Br | . | . | . | . | .
Cc1ccc(S(=O)(=O)N2CC[C@@H]3[C@H](CO)N(C)c4ccc(-c5ccc(C#N)cc5)cc4[C@@H]32)cc1 | / | / | 80 | / | /
C[C@H]1CCCCO[C@@H](CN(C)Cc2ccc(C(F)(F)F)cc2)[C@@H](C)CN([C@@H](C)CO)C(=O)c2cc(NS(=O)(=O)c3ccc(F)cc3)ccc2O1 | / | / | 95.6 | / | /
COC(=O)C1=C(C)N(Cc2ccc(Cl)cc2)C(=S)NC1c1ccc(Br)cc1 (stereo not drawn) | / | / | . | / | /
CC(C)C1C(=O)N(Cc2cn(CCC3OCCO3)nn2)CCS(=O)(=O)N1Cc1ccc(-c2ccc(Cl)c(Cl)c2)cc1 (stereo not drawn) | / | . | . | / | 88.8
O=C1C=C(N2CCCCC2)c2ccccc2C1=O | 122 | / | 87 | / | .
C[C@@H]1CN([C@@H](C)CO)C(=O)c2cc(NC(=O)Nc3ccc(C(F)(F)F)cc3)ccc2O[C@@H]1CN(C)Cc1ccc(C(F)(F)F)cc1 | / | / | . | / | /
O=c1c2cnn(-c3ccccc3)c2nc(-c2cccs2)n1-c1ccc(Cl)cc1 | . | 44 | / | . | .
O=C1C=Cc2cccc3ccc(O)c1c23 | / | 43.9 | . | . | .
CCOc1ccc(C(C#N)N2CCOCC2)cc1OC (stereo not drawn) | . | . | . | . | .
C[C@@H]1CCCCO[C@@H](CN(C)S(=O)(=O)c2ccc(Cl)cc2)[C@H](C)CN([C@H](C)CO)C(=O)c2cc(NC(=O)Cc3ccccc3)ccc2O1 | / | / | 61.8 | / | /
O=C(CCc1ccccc1)OCC(=O)c1ccc([N+](=O)[O-])cc1 | . | . | . | . | .
COc1ccc(/C=N/NC(=O)c2cccc(NC(C)=O)c2)c(OC)c1 | . | . | . | . | .
NC(=O)c1ncn([C@@H]2O[C@H](CO)[C@@H](O)[C@H]2O)n1 | . | 63.2 | . | . | .
COc1ccc(/C=C2\SC(=S)N(CCCC(=O)N3CCCCC3CCO)C2=O)cc1 (stereo not drawn) | 68 | . | 75 | . | .
COc1ccccc1OCC(=O)c1[nH]c(C)c(C(C)=O)c1C | . | . | / | . | 85.0
Oc1ccc(/C=C/c2ccc3ccccc3n2)cc1 | 89.7 | 47.5 | . | 69.9 | .
O=C(CC(F)(F)F)N1C[C@H]2[C@@H](c3ccccc31)[C@H](CO)N2C(=O)c1cccnc1 | / | / | . | / | /
CC(C)CC#Cc1ccc([C@H]2[C@H]3CN(S(=O)(=O)c4ccc(F)cc4)CCCCN3[C@H]2CO)cc1 | / | / | . | / | /
COc1ccc(C(=O)NC(=S)NNC(=O)c2ccc3ccccc3n2)cc1 | 73.1 | 49.2 | . | . | 90.2
CCc1nc2ccc(C(=O)Nc3cc(-c4ccccc4)ccc3OC)cn2c1N(CC)CCN(C)C | / | / | . | / | .
CC(C)(C)n1[nH]c2c3c(ccc2c1=O)C(=O)c1ccccc1C3=O | . | . | . | ? | .
CC(C)N=c1scc(-c2ccco2)n1/N=C/c1ccc(O)c(O)c1 | / | . | / | . | 94
CCSc1cc(N2CCOCC2)nc(-c2ccc(Cl)cc2)n1 | . | . | 135.1 | . | .
